Assay results from PubChem BioAssay (NCI).
The panel holds about 83,000 compounds, 20% with a hit somewhere; the sample as a whole holds those more often.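 Method: cells in 96-well plates; compound added at one concentration; 48 h incubation; percent growth measured; values under 10 scored active.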 Active and inactive are the calls of the source.

What was measured:
Assay in all cases: NCI-60 one-dose screen, 48 h (100 = growth as untreated, 0 = no growth, -100 = all killed)
Conditions in all cases: 10 µM
[1] = system: RPMI-8226 leukemia
[2] = system: OVCAR-8 ovarian
[3] = system: OVCAR-5 ovarian
[4] = system: OVCAR-4 ovarian
[5] = system: SK-OV-3 ovarian
[6] = system: IGROV1 ovarian
[7] = system: OVCAR-3 ovarian
[8] = system: HS 578T breast
[9] = system: NCI/ADR-RES ovarian
[10] = system: T-47D breast
[11] = system: BT-549 breast
[12] = system: MDA-MB-435 melanoma
[13] = system: SW-620 colon
[14] = system: MCF7 breast
[15] = system: HCT-116 colon
[16] = system: HCC-2998 colon
[17] = system: KM12 colon
[18] = system: MDA-MB-468 breast
[19] = system: SR leukemia

Measured: growth

O=C(CSc1nnc(-c2c[nH]c3ccccc23)n1-c1ccccc1)Nc1ccc(C(=O)/C=C/c2ccc(Cl)cc2)cc1
active: [1] 4.94% | [14] 6.09% | [15] -37.3%
inactive: [2] 85.5% | [3] 98.2% | [4] 74.8% | [5] 80.7% | [6] 74.7% | [7] 69.6% | [8] 73.2% | [9] 92.9% | [10] 40.3% | [11] 93.5% | [12] 64.1% | [13] 90.4% | [16] 78% | [17] 64.5% | [18] 65.9%

N#Cc1c(-c2ccc(F)cc2)nc(SCc2ccc([N+](=O)[O-])cc2)nc1N1CCOCC1
inactive: [1] 80.3% | [2] 53.1% | [3] 92.1% | [4] 57.2% | [5] 44.5% | [6] 80.5% | [7] 69.7% | [8] 15.6% | [9] 41.6% | [10] 55.5% | [11] 58.5% | [12] 84% | [13] 80.5% | [14] 58.5% | [15] 64.4% | [16] 90.7% | [17] 84.9% | [18] 50.6%

O=C(Nc1cccc(C(F)(F)F)c1)c1cncc(C#Cc2cnc3ccc(N4CCOCC4)nn23)c1
inactive: [4] 12.7%
active: [19] -1.17% | [2] 3.84% | [5] 3.44% | [6] 1.76% | [7] -23.6% | [8] -22.4% | [9] -24% | [10] 1.64% | [11] -37.5% | [12] 4.32% | [13] 2.23% | [14] -30% | [15] 0.369% | [16] -4.89% | [17] -24.1% | [18] -64.7%

N[C@@H](CSSC[C@H](N)C(=O)Nc1ccc(OCC2CCCC2)cc1)C(=O)Nc1ccc(OCC2CCCC2)cc1
active: [1] -57.3% | [2] -59.8% | [3] -100% | [4] -96.9% | [5] -97.9% | [6] -92.1% | [7] -86.5% | [8] -61.7% | [9] -77.2% | [10] -68.9% | [11] -63.5% | [12] -100% | [13] -84% | [14] -73% | [15] -35.9% | [16] -96.5% | [17] -80.6%

COc1ccccc1[C@H]1C(C(=O)c2ccc(Cl)cc2)C2(N[C@@H]1c1ccccc1)C(=O)Nc1ccccc12 (stereo partly specified)
inactive: [4] 24.8% | [5] 16.9%
active: [1] 5.12% | [2] 4.63% | [3] -24.8% | [6] -3.06% | [7] -42.7% | [8] -12.9% | [9] -69.7% | [10] 6.01% | [11] -22.7% | [12] -58.7% | [13] 5.84% | [14] -11.1% | [15] 0.0933% | [16] -51.1% | [17] -13.5%

CC(=C(c1ccc(OCCN2CCCCC2)cc1)c1ccc(OCCN2CCCCC2)cc1)c1ccccc1
inactive: [2] 53.5% | [3] 46.3% | [4] 63.8% | [5] 74.6% | [6] 60.7% | [7] 28.3% | [8] 29.5% | [9] 51.6% | [11] 110% | [13] 12.3% | [15] 14.3% | [16] 15.7% | [17] 24.4% | [18] 37.4%
active: [1] -31.3% | [10] -20.3% | [12] -66% | [14] -48.3%

COc1ccc(/C(C)=N/N=C2C(=O)N(C)c3ccc(Br)cc32)cc1S(N)(=O)=O
inactive: [1] 79.3% | [2] 27.4% | [3] 81.4% | [4] 48.4% | [5] 58.8% | [6] 71.5% | [7] 69.6% | [8] 39.7% | [9] 68.2% | [10] 52.6% | [11] 29.2% | [12] 95.9% | [13] 85.7% | [14] 57.8% | [15] 74.4% | [16] 98.3% | [17] 97.8%

O=C(N/N=C/c1ccc(-c2cccc([N+](=O)[O-])c2)o1)c1[nH]c2ccc(Br)cc2c1-c1ccccc1
active: [2] -19.9% | [7] 1.91% | [8] -2.96% | [9] -50.9% | [14] 1.16% | [15] -53.2% | [17] 7.57%
inactive: [1] 12% | [3] 23.3% | [4] 45.5% | [5] 32.2% | [6] 33.7% | [10] 75.9% | [11] 30.5% | [12] 16.6% | [13] 15.5% | [16] 15%

O=C1Nc2ccc(F)cc2/C1=C/c1cccc(OCc2ccccn2)c1
inactive: [1] 18.6% | [2] 25.7% | [3] 60.4% | [4] 61.3% | [5] 69.6% | [6] 41.9% | [7] 27% | [10] 45% | [11] 24.1% | [16] 74.1% | [17] 15.4%
active: [8] -6.56% | [9] 7.99% | [12] -9.87% | [13] -0.341% | [14] 3.16% | [15] 1.75% | [18] -5.96%

O=C1Nc2ccc(F)cc2/C1=C/c1cccc(OCc2ccccc2)c1
inactive: [2] 24.6% | [3] 66% | [4] 36.4% | [5] 66.7% | [6] 36.6% | [8] 32.3% | [10] 13.8% | [11] 23% | [15] 10.1% | [16] 45.8% | [17] 19%
active: [1] -28.1% | [7] 7.98% | [9] -13.9% | [12] 5.74% | [13] 8.79% | [14] 3.46%

COc1ccc2nc(Cl)c(-c3cc(-c4ccccc4)nc(=O)[nH]3)cc2c1
inactive: [2] 11.3% | [3] 93.1% | [4] 85.3% | [5] 108% | [6] 78.2% | [7] 16.6% | [8] 77.3% | [10] 37.8% | [11] 38.9% | [12] 75.9% | [13] 11.1% | [14] 10.2% | [16] 84.9% | [17] 18.3% | [18] 28.5%
active: [1] -14.7% | [9] 6.75% | [15] 9.44%

CC1(c2ccccc2)NC(=O)N(CC(=O)Nc2ccc(C(=O)/C=C/C=C/c3ccccc3)cc2)C1=O (stereo unspecified)
inactive: [19] 15.2% | [2] 45% | [3] 84.1% | [4] 68.7% | [5] 120% | [6] 86.5% | [7] 47.1% | [8] 57.6% | [9] 82.7% | [10] 17% | [12] 37.1% | [13] 48.3% | [15] 27.1% | [16] 87.2% | [17] 21%
active: [14] 3.54% | [18] 3.2%

O=C(CSc1nnc(-c2ccc3nc(-c4ccccc4)[nH]c3c2)o1)Nc1ccc(Br)cc1
active: [13] 2.94%
inactive: [19] 32.1% | [2] 24.8% | [3] 86.1% | [4] 81.3% | [5] 80% | [6] 80.4% | [7] 73.9% | [8] 79.6% | [9] 78.1% | [10] 62.8% | [12] 63.4% | [14] 28.4% | [15] 19.1% | [16] 90.2% | [17] 53.9% | [18] 83.2%

N#Cc1c(-c2ccc(F)cc2)nc(SCc2ccc(F)cc2)nc1N1CCOCC1
inactive: [1] 92.7% | [2] 54.8% | [3] 83.1% | [4] 60.5% | [5] 39.6% | [6] 90.9% | [7] 75.2% | [8] 25.7% | [9] 63.5% | [10] 73.2% | [11] 64.3% | [12] 93.5% | [13] 85.5% | [14] 63.7% | [15] 66% | [16] 87.4% | [17] 87.2% | [18] 62.1%

CC1(C)CC[C@]2(C(=O)O)CC[C@]3(C)C(=CC[C@@H]4[C@@]5(C)C/C(=C/c6ccncc6)[C@H](O)C(C)(C)[C@@H]5CC[C@]43C)[C@@H]2C1
active: [18] 5.27%
inactive: [1] 19% | [2] 44.5% | [3] 67.6% | [4] 42.6% | [5] 65% | [6] 49.1% | [7] 40.9% | [8] 52.7% | [9] 32.7% | [10] 43.6% | [11] 50.8% | [12] 54.8% | [13] 34.6% | [14] 24.4% | [15] 26% | [16] 49.1% | [17] 21.1%

COc1ccc2[nH]c(=O)c(CSc3nccc(-c4ccc(Cl)cc4)n3)cc2c1
inactive: [1] 17.6% | [3] 50.9% | [4] 36.3% | [5] 42.1% | [6] 60.9% | [7] 44.8% | [8] 37.2% | [9] 12.2% | [11] 30.6% | [12] 55% | [13] 45.4% | [16] 48.3% | [17] 31.7%
active: [2] -10.4% | [10] -8.11% | [14] 7.81% | [15] -30.5%

COC[C@@H](CC(C)C)N=C1NC(=O)/C(=C/c2ccc3ncsc3c2)N1
inactive: [2] 13.7% | [4] 40.4% | [8] 11.6% | [12] 12.7% | [15] 19.2% | [16] 15.5% | [17] 21%
active: [1] 4.92% | [3] -21.7% | [5] -0.203% | [6] 8.22% | [7] -38.4% | [9] 9.71% | [10] -7.77% | [11] -10.9% | [13] 5.92% | [14] -17.7%
